Sm TGR block = S. mansoni TGR enzyme inhibition; Q962Y6; purified TGR, DTNB reduction, TNB absorbance 405 nm; Potency, µM (top dose mostly 114 µM), without a hit: at the highest dose activity change, negative = inhibition, actives largely listed as inhibitors; 360,000 tested, 3% active; AID 485364; note: potency is the fitted concentration of half-maximal effect; nearly all actives have a fitted effect of over 60% in size
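TGR 20 nM + NADPH 100 uM (dispensed conc.), cpd preinc 15 min RT; start with NADPH (500 uM addition) then DTNB (15 mM addition). Kinetic TNB absorbance, 405 nm filter. Four-parameter Hill fit across titration.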
HCV inh = inhibitors of hepatitis C virus infection. AID 651820. Potency, µM (doses to about 41.8 µM), without a hit: at the highest dose activity change, negative = inhibition, usual class: inhibitors. Huh7.5.1 HCVcc-Cre infection, luciferase reporter, 44 h. 340,000 tested, 3.4% active; note: potency is the fitted concentration of half-maximal effect
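Antiviral activity was scored by luciferase reporter output from cells infected with HCVcc-Cre (~0.5 moi) in presence of compound, 44 h infection period, cells seeded 1,000/well 4 h prior.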
VACV Venus inh = vaccinia inhibition (Venus reporter). Vaccinia virus Venus reporter expression, fluorescence. Potency, µM (top dose mostly 36.5 µM), inactives show at the top dose activity change, negative = inhibition, most hits filed as inhibitors. 330,000 tested, 0.46% active. AID 720580; calls by dose curve; tested in A549 cells; note: potency is the fitted concentration of half-maximal effect; nearly all actives have a fitted effect of over 30% in size
FMDV inh = antivirals against foot and mouth disease virus; FMDV antiviral cell-based qHTS; Potency, µM (highest dose often 57.9 µM), for the others: at the top dose activity change, negative = inhibition, hits mostly inhibitors; 410,000 tested, 1.2% active; calls by dose curve; tested in HEK293T cells; note: read-out not given here; potency is the fitted concentration of half-maximal effect; nearly all actives have a fitted effect of over 45% in size
Vaccinia mCherry = vaccinia inhibition (mCherry reporter); AID 720579; Vaccinia virus mCherry reporter infection, fluorescence; 310,000 tested, 0.63% active; Potency, µM (highest dose often 36.5 µM), inactives show at the highest dose activity change, negative = inhibition, hits mostly inhibitors; calls by dose curve; tested in A549 cells; note: potency is the fitted concentration of half-maximal effect; nearly all actives have a fitted effect of over 35% in size
HCMV antiviral = human cytomegalovirus inhibition; HFF cells, HCMV-luciferase reporter, 72 h; stronger effect = lower value; 410,000 tested, 4.5% active; AID 1259415; activity change, negative = inhibition, % at 57.5 µM; in the data active = activity change below about -60%; inconclusive = no clear call, values can overlap the other calls; inactive = above about -39%
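Human foreskin fibroblasts infected with luciferase-reporter HCMV at MOI 1 PFU/cell, compounds at two doses. Luciferase measured 72 h post infection; normalized to buffer-only basal and Salinomycin (10uM) controls.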
* hit, by the source's call; i = inactive; ? = inconclusive; / = no result shown; [ ] = dose if it differs, or a comment. Most compounds without a hit are left out; they make up all but 9.3% or so of the library. Unless noted, calls come from the whole dose curve; as a rule, active = well fitted curve in the direction sought with a large enough effect; inconclusive = small, poorly fitted or top-dose-only effect, or another doubt; inactive = no such curve, though single readings can be large; an effect the other way counts as inactive or inconclusive. % is set by controls: 0 for no effect and ±100 for the full control effect.

SMILES	Sm TGR block	HCV inh	VACV Venus inh	FMDV inh	Vaccinia mCherry	HCMV antiviral
COc1ccc([N+](=O)[O-])cc1NC(=O)Nc1ccc(OC)c(OC)c1	-1%	2.8µM*	?	35µM*	?	-72*
O=C(O)C1Nc2c(O)cc(Cl)c([N+](=O)[O-])c2C2C=CCC12 (configuration not stated)	3.5µM*	-2%	/	-5%	/	?
COc1ccccc1/C=C/C(=O)OC(C)CN1CCOCC1 (configuration not stated)	9%	-10%	/	14%	/	28
COc1ccccc1C(=O)NC(=S)Nc1ccc(NC(=O)c2ccco2)cc1	2%	-20%	-3%	-2%	-3%	-75*
COc1ccc([N+](=O)[O-])cc1NC(=O)C(C)OC(=O)/C=C/c1ccco1 (configuration not stated)	50µM*	-10%	-14%	?	-3%	-8
COc1ccc(NC(=O)CS(=O)(=O)c2cn(CC(=O)N3CCOCC3)c3ccccc23)cc1OC	-10%	12%	/	-10%	/	-15
O=C(CCC1CCCCC1)Nc1ccc(C(=O)c2ccncc2)cc1	16%	?	-11%	-3%	i	?
COc1ccc(CNC(=S)Nc2ccccc2)cc1Cl	-35%	?	/	28%	/	6
Cc1cccc(N2C(=O)CC(Sc3nnc(C)s3)C2=O)c1 (configuration not stated)	3.5µM*	?	1%	?	/	6
Cc1cccc(S(=O)Cc2ccc(C(=O)N3CCOCC3)o2)c1 (configuration not stated)	45µM*	8%	-7%[7.34 µM]	-5%	-14%[7.34 µM]	17
Cc1cccc(Cn2c(CN3CCN(Cc4ccccc4)CC3)nc3c2c(=O)[nH]c(=O)n3C)c1	-22%	10µM*	-9%	-19%	-9%	-27
C/C(=N\NC(N)=S)c1cc(-c2ccccc2)c(-c2ccccc2)s1	4%	6.3µM*	-6%	-17%	-14%	-3
COCCn1c(SCC(=O)Nc2ccc3c(c2)OCCO3)nc2c(c1=O)SC(C)C2 (configuration not stated)	6%	-14%	-7%	42%	18%	58
CS(=O)(=O)N1CCc2cc(-c3csc(NC(=O)C(c4ccccc4)c4ccccc4)n3)ccc21	16%	-22%	-23%	/	-28%	-16
CCN(CC(=O)NC(C)(C)C)C(=O)COc1c(Cl)cc(Cl)c2ccc(C)nc12	16µM*	?	/	-18%	/	?
O=C(N/N=C/c1cc([N+](=O)[O-])ccc1Cl)c1cc(-c2ccccc2)nc2ccccc12	9%	-5%	/	?	/	-35
COc1c(C=O)c2c(c(OC)c1OC)-c1ccc(OC)c(=O)cc1C(NC(C)=O)CC2 (configuration not stated)	/	0%	?	-6%	?	-68*
Cc1ccnc(N/C=C(\C#N)c2nc(-c3cccc(Br)c3)cs2)c1	-4%	?	-5%	-10%	-11%	-80*
O=C(Nc1ccccc1N1CCCCC1)c1ccc(-c2cccc(Cl)c2)o1	-8%	-36%	0%	-15%	-12%	35
Cc1ccc(N2C(N)=NC(N)=NC23CCCC3)c(C)c1	4%	2%	1%	-18%	/	-67*
NS(=O)(=O)c1ccc(CCNCc2ccccc2OCc2ccc(Cl)cc2)cc1	3%	13µM*	-14%	-25%	-12%	-16
N#CC1c2ccccc2C=CN1C(=O)N(c1ccccc1)c1ccccc1 (configuration not stated)	/	?	-29%	32µM*	?	-15
O=C1/C(=C/c2ccco2)SC(=S)N1CCC(=O)N1CCCCC1CCO (configuration not stated)	22µM*	2%	/	0%	/	-92*
CN(C)S(=O)(=O)N1CCC(Oc2ccc(C(=O)NCc3cnn(C)c3)cc2)CC1	0%	?	-12%	-30%	-6%	-17
O=C(Nc1ccc2c(c1)CCC2)c1cccc(S(=O)(=O)N2CCN(c3ccccc3)CC2)c1	-8%	0.56µM*	/	-6%	/	-15
SMILES	Sm TGR block	HCV inh	VACV Venus inh	FMDV inh	Vaccinia mCherry	HCMV antiviral
CCCCC1CN(CCNC(=O)c2ccccn2)Cc2ccccc2O1 (configuration not stated)	/	/	-1%	-11%	-10%	/
CCOC(=O)CC(=O)CSc1nc2c(c(-c3cccs3)c1C#N)CCC2	0%	?	-7%	10%	i	-33
O=C(c1cnn2c(C(F)(F)F)cc(-c3ccccc3)nc12)N1CCOCC1	?	5%	-6%	/	i	18
O=C(Nc1nnc(N2CCCCCC2)s1)Nc1cc(F)ccc1F	-14%	/	-22%	34%	-24%	28
CCc1ccc(-c2nc(CS(=O)CC(=O)NCCc3ccccc3)c(C)o2)cc1 (configuration not stated)	10µM*	?	/	19%	/	10
CCCCN(C)C(=O)c1ccc2c(c1)N(Cc1cccc(Cl)c1)C(=O)c1ccccc1S2=O (configuration not stated)	6%	/	-12%	-8%	-16%	-81*
O=C(/C=C\c1ccc2c(c1)OCO2)NC1CC(=O)N(c2ccc(Cl)cc2)C1 (configuration not stated)	6%	/	-8%	-15%	-7%	?
Nn1c(SCC(=O)Nc2cccc(S(N)(=O)=O)c2)nnc1C1CC1	2%	9%	-10%	-6%	-2%	19
NC(N)=N/N=C/c1ccccc1Cl	12%	-11%	-14%	-19%	?	-14
c1ccc(COc2ccc(OCCCN3CCCCC3)cc2)cc1	-13%	?	?	7%	?	56
O=c1c2sc3nc(N4CCOCC4)c4c(c3c2ncn1-c1ccccc1)CCCC4	5%	10µM*	?	?	?	-64*
c1ccc(Nc2c3c(nc4ccccc24)CCC3)cc1	-6%	?	-5%	?	?	?
CC1(NC(=O)COc2ccccc2-c2ccccc2)CCS(=O)(=O)C1 (configuration not stated)	-2%	0%	/	1%	/	-30
O=Cc1ccc(-c2ccccc2OC(F)(F)F)o1	-22%	6%	-16%	0%	/	-7
CC(C)(Oc1ccc(Cl)cc1)C(=O)NCc1ccco1	7.1µM*	1%	-11%	-4%	/	2
COc1cc(/C=N/N=C(N)N)ccc1OCc1ccccc1Cl	25%	14µM*	/	-39%	/	-100*
Cc1cc(N2CCN(S(=O)(=O)c3ccc(Cl)cc3)CC2)c2ccccc2n1	2%	11µM*	?	/	?	-87*

Bioassay records: PubChem BioAssay, National Center for Advancing Translational Sciences (NCATS)
